A selection: hits, their analogues and other compounds. The true share with any hit is near 1.9%.
S1P4 antagonist: blocks the human S1P4 receptor. O95977. S1P4-expressing cells, antagonist mode, reporter read-out. inhibition, % at 4.98 µM. 0.26% of 220,000 active; in the data active = inhibition above about 29%
EP2 mod: modulates human prostaglandin E2 receptor EP2 signaling; induction, % at 25 µM; 0.83% of 260,000 active; EP2-expressing cells, cAMP HTRF FRET, PGE2 co-stimulation; AID 940;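 active = compounds whose cAMP rise, as percent of the full-agonist control response, exceeds 60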;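 note: rat C6 glioma line stably carrying human EP2 under a CMV promoter; the protocol text gives 20 µM as final concentration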
S1P4 ag: activates the human S1P4 receptor | O95977 | S1P4-expressing cell line, agonist reporter assay | activation, % at 4.98 µM | 0.35% of 220,000 active; in the data active = activation above about 11%
PGE2 EP2 inh: EP2 receptor (human) inhibition; AID 1422; C6 glioma cells expressing human EP2, cAMP TR-FRET; cells stimulated with saturating PGE2; 0.52% of 260,000 active; inhibition, % at 25 µM;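 active = percent inhibition above 40 after rounding to a whole number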;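 note: rat C6 glioma host cells with rolipram phosphodiesterase inhibitor present; the protocol text gives 20 µM as final concentration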
S1P3 antag: blocks the human S1P3 receptor; CHO S1P3 NFAT-BLA reporter, FRET fluorescence, antagonist mode; AID 485; 0.27% of 170,000 active; inhibition, % at 4.98 µM;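 active = inhibition above the plate cutoff, the mean inhibition of test wells on that plate plus 3 SD, cut at about 28% in these data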;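 note: cells challenged with S1P at its EC80 of 0.8 µM; blue over green emission ratio from cleaved BLA substrate after 4 h stimulation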
Target sequence (Q99500 whole entry, looked up): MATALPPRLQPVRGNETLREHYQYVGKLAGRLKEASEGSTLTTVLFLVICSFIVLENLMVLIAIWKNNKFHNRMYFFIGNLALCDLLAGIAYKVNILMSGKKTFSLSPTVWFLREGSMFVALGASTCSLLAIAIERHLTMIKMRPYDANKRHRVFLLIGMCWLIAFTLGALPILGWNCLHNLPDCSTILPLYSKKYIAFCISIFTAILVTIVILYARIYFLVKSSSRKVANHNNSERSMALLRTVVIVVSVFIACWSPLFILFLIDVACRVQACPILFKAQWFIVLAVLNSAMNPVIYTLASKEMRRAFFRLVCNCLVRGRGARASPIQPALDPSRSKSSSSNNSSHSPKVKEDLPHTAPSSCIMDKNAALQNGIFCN
Numbers stand for hits; 0 = inactive; - = no result given; ! = repeats disagree.

SMILES	S1P4 antagonist	EP2 mod	S1P4 ag	PGE2 EP2 inh	S1P3 antag
Nc1no[n+]([O-])c1C(=O)N1CCCCC1	-	0	-	0	-
O=C(CNS(=O)(=O)c1ccc2ccccc2c1)OCc1nnc(-c2ccccc2)o1	0	0	0	41	-
CCC1=C(C[C@H]2NCCc3ccccc32)C[C@H]2c3cc(OC)c(OC)cc3CCN2C1	-	0	-	53	-
COC(=O)c1sc(-c2ccccc2)cc1NC(C)=O	0	0	0	0	0
CCOC(=O)C1=C(N)N2C(=O)C(C)SC2=C(C(=O)OCC)C1c1ccccc1 (centres undefined)	0	62	0	0	0
CC[C@H]1CN(C)[C@@H]2Cc3c([nH]c4ccccc34)C(=O)C[C@H]1[C@H]2C(=O)OC	-	0	-	52.4	-
CN(C)CCC(=O)N1c2ccccc2Sc2ccc(Cl)cc21	0	0	0	0	0
CCOC(=O)c1nn(-c2ccc(OC)cc2)c(=O)c(C#N)c1C	-	0	-	74	-
COc1ccc(OCC(=O)Nc2sc3c(c2C#N)CCCCC3)cc1	-	0	-	0	-
CC1=CC(C)(C)n2c(O)c(N=N)c3c(C)ccc1c32	0	82	0	0	0
Cc1nn(CC(=O)NC2CC2)c(=O)c2cc3occc3n12	-	0	-	0	-
COC(=O)c1sc(-c2cccs2)cc1NC(=O)/C=C/C(=O)O	0	0	0	63	0
Cc1nn(C)cc1CN(Cc1ccccc1F)C1CC(C)(C)NC(C)(C)C1	-	0	-	0	-
O=C(c1ccccc1)c1ccccc1NC(=O)C1CCCN1Cc1ccccc1 (centres undefined)	0	72.8	0	0	0
CCCC(c1nnnn1C(C)(C)C)N(Cc1ccc(F)cc1)Cc1cc2ccc(C)cc2[nH]c1=O (centres undefined)	-	0	-	0	-
COCCCn1c(SCC(=O)Nc2ccc(C(=O)OC)cc2)nnc1-c1ccoc1C	-	0	-	0	-
CC1=CC(=C(C#N)c2nc3ccccc3s2)C=C(C)N1Cc1ccco1	0	0	0	0	56
CCc1cc2ccc(OC)cc2nc1SCC(=O)Nc1ccccc1C	-	79.8	-	0	-
O=C(O)c1ccc(S(=O)(=O)c2ccc3c(c2)C(=O)N(Cc2ccco2)C3=O)cc1	0	0	0	0	106
CCC(c1nnnn1Cc1ccco1)N(CCc1ccccc1)Cc1cc2c(C)ccc(C)c2[nH]c1=O (centres undefined)	-	0	-	0	-
Cc1ccc(Nc2nc(N)c([N+](=O)[O-])c(NCc3ccccc3)n2)cc1	0	74	0	0	0
O=[N+]([O-])c1ncccc1Oc1nc(-c2cccnc2)nc2ccccc12	0	0	0	0	0
C[C@H]1C[C@@H]2[C@@H]3CCC4=CC(=O)C=C[C@@]4(C)[C@@]3(Cl)[C@H](Cl)C[C@@]2(C)[C@]1(O)C(=O)COP(=O)(O)O	-	0	-	41	-
COc1cccc(C(=O)N2CCN(Cc3ccccc3C)CC2)c1OC	-	0	-	0	-
CC(=O)Oc1ccc2ccc(=O)oc2c1	0	0	0	0	0
SMILES	S1P4 antagonist	EP2 mod	S1P4 ag	PGE2 EP2 inh	S1P3 antag
Nc1ccn([C@@H]2O[C@H](CO)[C@@H](O)[C@@H]2O)c(=O)n1	0	0	12	0	0
Cc1cccc(Oc2nc(-c3ccncc3)nc3ccccc23)c1	0	71	0	0	0
Nc1nc(Nc2ccc(Cl)cc2)nc(NCc2ccco2)c1[N+](=O)[O-]	0	65	0	0	0
O=C1c2oc3ccc(Br)cc3c(=O)c2C(c2cccnc2)N1Cc1ccco1 (centres undefined)	-	-	-	-	95
CCn1nc(C)c(Br)c1C(=O)Sc1ccccc1Cl	0	68	0	0	0
CCOc1ccccc1N(CC(=O)N1CCCC1)S(=O)(=O)c1ccc(SC)cc1	-	0	-	0	-
COCCn1c(N2CCN(c3ccc(OC)cc3)CC2)nc2c1c(=O)[nH]c(=O)n2C	0	0	0	0	0
COC(=O)c1c(NC(=O)CC2SC(N)=NC2=O)sc2c1CCC(C)C2 (centres undefined)	0	0	0	0	0
CS(=O)(=O)c1ccccc1C(=O)Nc1nc2ccccc2[nH]1	0	0	0	108	0
CC1CCN(CC(=O)N2c3ccccc3Sc3cc4ccccc4cc32)CC1	-	0	-	46	-
CC1(c2ccccc2)CC(C)(C)N2C(=O)C3(C(C#N)=C(N)Oc4cc(O)ccc43)c3cccc1c32 (centres undefined)	0	62	0	0	-
Cc1ccc2cc(CN(Cc3cccs3)C(c3nnnn3C3CCCCC3)C(C)C)c(=O)[nH]c2c1 (centres undefined)	-	0	-	0	-
CC(C)(C)c1nc(SCC(=O)c2ccc(F)cc2)c2ccccc2n1	-	69.5	-	0	-
Cc1ncccc1-c1cc2cccnc2n1CCC(=O)N1CCS(=O)(=O)CC1	-	0	-	0	-
COc1ccc2[nH]c(=O)c(CN(Cc3cccs3)C(c3nnnn3C(C)(C)C)C(C)C)cc2c1 (centres undefined)	-	69	-	0	-
O=C(O)/C(=C\c1ccccc1)c1ccccc1	0	0	0	0	0
O=C1c2oc3ccccc3c(=O)c2C(c2cccc(Br)c2)N1Cc1ccco1 (centres undefined)	0	0	0	0	0
C=CCOC(=O)c1[nH]c2c(c1C)C(=O)CC(c1cc(OC)c(OC)c(OC)c1)C2 (centres undefined)	0	0	0	0	0
C=CCNC(=O)C1CC(c2ccc(Cl)cc2)=NO1 (centres undefined)	-	0	-	0	-
Cc1ccc(-c2nnc(SCCC(=O)N3CCOCC3)o2)cc1	0	0	0	0	0
CCN1c2ncccc2C(=O)NC12CCN(C(=O)c1cccnc1)CC2	-	0	-	0	-
COc1ccc(OCC(=O)Nc2ccc(N3CCN(C(=O)C(C)C)CC3)cc2)cc1	-	0	-	0	-
CNc1oc(-c2ccc(C)cc2)nc1P(=O)(c1ccccc1)c1ccccc1	0	60.5	0	0	-
Cc1cc(C)c2[nH]c(=O)c(C(c3nnnn3Cc3ccc(F)cc3)N3CCCCCC3)cc2c1 (centres undefined)	-	69	-	0	-
Cc1cc2cc3c(cc2nc1SCC(=O)NC1CCCCC1)OCO3	-	0	-	0	-
SMILES	S1P4 antagonist	EP2 mod	S1P4 ag	PGE2 EP2 inh	S1P3 antag
O=C(Nc1ccc(-c2noc(-c3cccs3)n2)cc1)c1cccnc1	0	0	0	69.1	0
CC1=NN(c2ccccc2)C(=O)C1c1cc(C)nc2ncnn12 (centres undefined)	-	0	-	0	-
Cc1ccc(NC(=O)COC(=O)c2ccc([N+](=O)[O-])o2)cc1S(=O)(=O)N1CCCCC1	0	0	0	0	0
O=C(CCCl)N1c2ccccc2Sc2ccccc21	-	70	-	0	-
Cc1ccc(NC2=C/C(=N\S(=O)(=O)c3cccs3)c3ccccc3C2=O)c(C)c1	0	0	0	44	-
CN(C)c1ccc(/C=C/C=C2/SC(=S)N(c3ccccc3)C2=O)cc1	0	0	0	0	-
CC1=CC(C)(C)n2c(O)c(N=NC(N)=S)c3c(C)ccc1c32	0	0	0	0	0
CC(=O)[C@H]1CCC2C3CC=C4C[C@@H](O)CC[C@]4(C)C3CC[C@@]21C (some centres undefined)	-	0	-	0	-
CCc1cc2ccc(C)cc2nc1SCC(=O)Nc1c(C)cccc1C	-	0	-	0	-
CC(C)OCCCN(Cc1ccncc1)Cc1cccc(F)c1F	-	0	-	0	-
Cc1cccc(Nc2nc(N)c([N+](=O)[O-])c(N3CC(C)CC(C)C3)n2)c1 (centres undefined)	0	63	0	0	0
Cn1c(=S)[nH]c2c(c1=O)C(C)(C)Cc1ccccc1-2	0	0	0	0	0
O=C1C=CC(=O)c2c(O)c(Cl)c(Cl)c(O)c21	-	0	-	128.8	-
CCCOc1ccc(C2C(C#N)=C(N)Oc3n[nH]c(-c4ccc(OCC)cc4)c32)cc1OC (centres undefined)	-	0	-	0	-

Screens as filed in PubChem BioAssay.
